# PubChem BioAssay (Tox21)
# Values joined by “and” are separate entries in the source; they are usually repeats but may differ in a detail not shown here. Equal entries are not always repeated. Records with an inconclusive call do not appear. Where a call stands in place of a potency, no number is given. More than one record can exist for a structure, and the calls need not agree. Active and inactive are the calls of the source. Calls follow the shape of the dose curve; as a rule, active = well fitted curve in the direction sought with a large enough effect in the repeat runs; inconclusive = weak or mixed curves; inactive = no such curve, though single readings can be large; an effect the other way counts as inactive or inconclusive.
# Key:
# [1] = Human pregnane X receptor (PXR) small molecule agonists, qHTS cell viability counter screen (AID 1346977); also: nearly all actives have a fitted effect of over 50% in size
# Summary of the method: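 Measures live-cell protease fluorescence (CellTiter-Fluor) in PXR-Luc HepG2 cells treated 24hr with compounds at 37C. Cells had 5hr to attach before pin transfer of DMSO solutions.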
# [2] = Caspase-3/7 induction in HepG2 cells by small molecules, qHTS assay (AID 1346978); also: nearly all actives have a fitted effect of over 15% in size
# Summary of the method: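 Caspase-3/7 induction was measured by Caspase-Glo 3/7 luminescence (30 min, room temperature) after a 17 hr compound exposure of wild-type HepG2 cells seeded at 2,000 per well and pre-incubated 5 hr.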
# [3] = Caspase-3/7 induction in CHO-K1 cells by small molecules, qHTS cell viability counter screen (AID 1346979); also: nearly all actives have a fitted effect of over 35% in size
# Summary of the method: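 In the same wells as the caspase read, viability of compound-treated wild-type CHO-K1 cells was assessed using CellTiter-Fluor, added after 16hr at 37C and measured by fluorescence following 1hr further incubation.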
# [4] = Caspase-3/7 induction in CHO-K1 cells by small molecules, qHTS assay (AID 1346980); also: nearly all actives have a fitted effect of over 15% in size
# Summary of the method: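 Luminescent Caspase-Glo 3/7 read (30min, room temperature) quantified apoptosis induction. Cells were wild-type CHO-K1, treated with compound for 17hr at 37 C and 5% CO2.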
# [5] = Caspase-3/7 induction in HepG2 cells by small molecules, qHTS cell viability counter screen (AID 1346981); also: series mostly up to about 92 µM; nearly all actives have a fitted effect of over 30% in size
# Summary of the method: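 In this quantitative HTS counter screen, compounds delivered in DMSO were left on unmodified HepG2 cells for 16 hr at 37 C. Viability was then determined fluorometrically with CellTiter-Fluor, in parallel with caspase-3/7 induction in the same wells.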
# [6] = molecular target: Nuclear receptor subfamily 1 group I member 2 (Homo sapiens) (UniProt O75469); assay: Human pregnane X receptor (PXR) small molecule agonists, qHTS assay (AID 1346982); also: nearly all actives have a fitted effect of over 35% in size
# Chain of Nuclear receptor subfamily 1 group I member 2 (Homo sapiens) (O75469 whole entry, looked up): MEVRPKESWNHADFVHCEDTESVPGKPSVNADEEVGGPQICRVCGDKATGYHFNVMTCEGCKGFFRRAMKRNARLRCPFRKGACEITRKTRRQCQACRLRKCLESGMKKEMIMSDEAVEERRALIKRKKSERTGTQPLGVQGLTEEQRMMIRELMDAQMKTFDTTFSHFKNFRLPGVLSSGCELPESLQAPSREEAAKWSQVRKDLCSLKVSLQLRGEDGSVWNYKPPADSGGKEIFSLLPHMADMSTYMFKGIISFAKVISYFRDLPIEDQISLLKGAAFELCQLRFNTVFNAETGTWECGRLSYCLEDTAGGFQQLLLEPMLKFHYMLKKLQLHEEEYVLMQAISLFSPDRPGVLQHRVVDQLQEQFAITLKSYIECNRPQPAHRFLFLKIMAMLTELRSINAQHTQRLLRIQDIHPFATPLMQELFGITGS
# Summary of the method: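 Reporter HepG2 cells expressing PXR-Luc are cultured in charcoal-stripped FBS (5%), treated with compounds for 24 hr at 37 C, and assayed by ONE-Glo luminescence after 30 min at room temperature.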
# [7] = molecular target: Cytochrome P450 2D6 (Homo sapiens) (UniProt P10635); assay: Cytochrome P450 Family 2 Subfamily D Member 6 (CYP2D6) small molecule antagonists: luciferase reporter qHTS assay (AID 1671196); also: series mostly up to about 120 µM; nearly all actives have a fitted effect of over 50% in size
# Chain of Cytochrome P450 2D6 (Homo sapiens) (P10635 whole entry, looked up): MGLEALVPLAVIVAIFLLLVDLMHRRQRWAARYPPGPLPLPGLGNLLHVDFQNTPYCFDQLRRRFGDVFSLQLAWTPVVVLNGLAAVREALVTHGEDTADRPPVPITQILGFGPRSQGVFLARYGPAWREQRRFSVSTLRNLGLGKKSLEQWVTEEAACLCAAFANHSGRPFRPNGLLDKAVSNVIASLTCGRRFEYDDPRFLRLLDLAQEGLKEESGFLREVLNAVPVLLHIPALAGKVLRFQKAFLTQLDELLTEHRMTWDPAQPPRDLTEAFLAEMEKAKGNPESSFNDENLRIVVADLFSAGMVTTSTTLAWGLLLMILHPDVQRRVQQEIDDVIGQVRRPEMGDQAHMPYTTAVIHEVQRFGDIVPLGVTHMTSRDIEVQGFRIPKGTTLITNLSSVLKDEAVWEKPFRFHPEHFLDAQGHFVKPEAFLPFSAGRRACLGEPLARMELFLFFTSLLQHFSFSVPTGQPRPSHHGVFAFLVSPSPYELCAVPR
# Summary of the method: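 Test chemicals meet CYP2D6 plus proluciferin substrate (10 min, RT); NADPH regenerating solution then drives turnover for 1 h. Detection reagent halts the reaction; luminescence measured after 20 min.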
# [8] = molecular target: Cytochrome P450 2C19 (Homo sapiens) (UniProt P33261); assay: Cytochrome P450 Family 2 Subfamily C Member 19 (CYP2C19) small molecule antagonists: luciferase reporter qHTS assay (AID 1671197); also: nearly all actives have a fitted effect of over 65% in size; also: potency is read from the fitted curve at half-maximal effect
# Chain of Cytochrome P450 2C19 (Homo sapiens) (P33261 whole entry, looked up): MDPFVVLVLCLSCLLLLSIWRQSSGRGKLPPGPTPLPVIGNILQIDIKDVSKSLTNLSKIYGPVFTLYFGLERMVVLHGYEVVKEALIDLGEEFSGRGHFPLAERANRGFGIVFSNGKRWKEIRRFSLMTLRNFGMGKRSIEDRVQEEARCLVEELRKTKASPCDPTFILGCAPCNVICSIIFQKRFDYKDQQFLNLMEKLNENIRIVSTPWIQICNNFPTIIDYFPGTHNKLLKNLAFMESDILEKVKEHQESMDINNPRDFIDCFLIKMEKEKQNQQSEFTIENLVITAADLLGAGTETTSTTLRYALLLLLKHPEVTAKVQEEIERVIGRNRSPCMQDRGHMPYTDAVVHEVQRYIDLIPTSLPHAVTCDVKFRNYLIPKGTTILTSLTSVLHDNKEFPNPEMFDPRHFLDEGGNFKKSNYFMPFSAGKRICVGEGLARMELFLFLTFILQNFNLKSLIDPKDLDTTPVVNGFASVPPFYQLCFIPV
# Summary of the method: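 Luminescent readout of CYP2C19 activity: luciferin product detected 20 min after adding detection reagent. Before that, compound and enzyme-substrate mix preincubated 10 min at room temperature; NADPH-regenerating system started a 1 h, 37C reaction. Ketoconazole as positive control.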
# [9] = molecular target: Cytochrome P450 2C9 (Homo sapiens) (UniProt P11712); assay: Cytochrome P450 Family 2 Subfamily C Member 9 (CYP2C9) small molecule antagonists: luciferase reporter qHTS assay (AID 1671198); also: series mostly up to about 120 µM; nearly all actives have a fitted effect of over 50% in size
# Chain of Cytochrome P450 2C9 (Homo sapiens) (P11712 whole entry, looked up): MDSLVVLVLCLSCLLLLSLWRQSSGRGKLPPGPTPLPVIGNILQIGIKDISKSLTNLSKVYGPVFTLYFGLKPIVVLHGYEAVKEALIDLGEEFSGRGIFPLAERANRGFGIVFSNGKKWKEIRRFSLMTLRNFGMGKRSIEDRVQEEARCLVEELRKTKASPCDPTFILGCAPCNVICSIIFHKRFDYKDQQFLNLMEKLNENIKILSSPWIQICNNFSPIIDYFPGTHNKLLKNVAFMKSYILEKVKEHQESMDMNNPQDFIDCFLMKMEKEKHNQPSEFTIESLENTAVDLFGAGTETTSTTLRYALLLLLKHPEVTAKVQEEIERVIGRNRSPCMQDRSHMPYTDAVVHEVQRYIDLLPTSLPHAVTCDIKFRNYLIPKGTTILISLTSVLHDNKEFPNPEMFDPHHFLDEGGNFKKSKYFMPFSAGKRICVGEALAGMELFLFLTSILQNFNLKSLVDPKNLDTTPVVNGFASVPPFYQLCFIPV
# Summary of the method: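 Enzyme-substrate mix preincubated with compound 10 min at room temperature; reaction started with NADPH regeneration solution, 1 h 37C. Luminescent luciferin product read after 20 min detection reagent.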
# [10] = molecular target: Cytochrome P450 1A2 (Homo sapiens) (UniProt P05177); assay: Cytochrome P450 Family 1 Subfamily A Member 2 (CYP1A2) small molecule antagonists: luciferase reporter qHTS assay (AID 1671199); also: nearly all actives have a fitted effect of over 50% in size; also: potency is read from the fitted curve at half-maximal effect
# Chain of Cytochrome P450 1A2 (Homo sapiens) (P05177 whole entry, looked up): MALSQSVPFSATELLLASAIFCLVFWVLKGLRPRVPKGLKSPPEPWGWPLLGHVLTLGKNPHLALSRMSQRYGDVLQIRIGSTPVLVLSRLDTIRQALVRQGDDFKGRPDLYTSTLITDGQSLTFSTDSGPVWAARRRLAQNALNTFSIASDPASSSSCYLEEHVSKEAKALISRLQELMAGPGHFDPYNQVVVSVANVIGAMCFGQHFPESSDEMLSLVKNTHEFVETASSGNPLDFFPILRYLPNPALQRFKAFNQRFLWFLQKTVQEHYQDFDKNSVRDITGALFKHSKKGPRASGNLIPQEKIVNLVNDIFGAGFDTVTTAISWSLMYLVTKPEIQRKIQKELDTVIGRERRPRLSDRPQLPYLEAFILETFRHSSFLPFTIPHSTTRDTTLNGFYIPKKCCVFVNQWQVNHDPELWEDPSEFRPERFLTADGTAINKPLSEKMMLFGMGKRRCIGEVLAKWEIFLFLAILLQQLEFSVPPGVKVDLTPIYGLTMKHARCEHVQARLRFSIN
# Summary of the method: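 Steps: enzyme-substrate mix dispensed; test compounds and furafylline control pinned in; 10 min room temperature; NADPH regeneration solution added, 1 h; reaction stopped with luciferin detection reagent; luminescence read after 20 min.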
# [11] = molecular target: Voltage-gated inwardly rectifying potassium channel KCNH2 (Homo sapiens) (UniProt Q12809); assay: Human Ether-a-go-go-Related Gene (hERG) channel small molecule antagonists: fluorescence cell-based qHTS assay (AID 1671200)
# Chain of Voltage-gated inwardly rectifying potassium channel KCNH2 (Homo sapiens) (Q12809 whole entry, looked up): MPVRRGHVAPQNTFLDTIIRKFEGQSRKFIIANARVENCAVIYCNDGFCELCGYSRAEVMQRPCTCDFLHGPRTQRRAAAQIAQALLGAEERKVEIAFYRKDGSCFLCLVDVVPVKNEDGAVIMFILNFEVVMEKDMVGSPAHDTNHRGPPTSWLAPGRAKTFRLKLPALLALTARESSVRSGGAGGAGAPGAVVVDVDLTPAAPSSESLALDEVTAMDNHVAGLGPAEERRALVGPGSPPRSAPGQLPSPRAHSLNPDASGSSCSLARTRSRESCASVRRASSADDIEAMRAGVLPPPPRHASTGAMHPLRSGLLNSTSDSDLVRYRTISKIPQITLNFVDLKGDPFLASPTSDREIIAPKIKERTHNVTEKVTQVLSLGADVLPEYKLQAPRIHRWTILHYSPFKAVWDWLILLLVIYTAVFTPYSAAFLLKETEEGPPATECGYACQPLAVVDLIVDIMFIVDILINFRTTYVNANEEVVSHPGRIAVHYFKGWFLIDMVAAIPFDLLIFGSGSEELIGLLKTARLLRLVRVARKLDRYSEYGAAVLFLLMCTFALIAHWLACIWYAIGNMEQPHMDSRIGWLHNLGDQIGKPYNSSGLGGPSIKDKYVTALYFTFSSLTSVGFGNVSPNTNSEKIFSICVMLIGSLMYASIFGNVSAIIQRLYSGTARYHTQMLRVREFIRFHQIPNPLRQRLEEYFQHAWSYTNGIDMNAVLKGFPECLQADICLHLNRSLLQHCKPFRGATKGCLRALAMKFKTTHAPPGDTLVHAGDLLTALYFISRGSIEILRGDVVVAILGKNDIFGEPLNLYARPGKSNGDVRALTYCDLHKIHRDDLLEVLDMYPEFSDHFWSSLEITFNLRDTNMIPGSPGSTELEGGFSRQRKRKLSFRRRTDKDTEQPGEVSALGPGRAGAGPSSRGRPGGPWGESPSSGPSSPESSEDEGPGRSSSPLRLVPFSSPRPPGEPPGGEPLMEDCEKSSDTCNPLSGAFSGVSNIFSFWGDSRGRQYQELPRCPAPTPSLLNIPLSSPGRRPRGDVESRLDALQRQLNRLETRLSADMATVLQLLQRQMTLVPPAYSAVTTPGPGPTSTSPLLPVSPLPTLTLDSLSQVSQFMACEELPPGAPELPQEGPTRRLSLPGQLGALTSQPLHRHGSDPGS
# Summary of the method: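 Quantitative HTS in hERG-U2OS cells: thallium entry through the channel reports activity, read as continuous 480/540 nm fluorescence over 2 min after stimulus addition.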
# [12] = molecular target: Cytochrome P450 3A4 (Homo sapiens) (UniProt P08684); assay: Cytochrome P450 Family 3 Subfamily A Member 4 (CYP3A4) small molecule antagonists: luciferase reporter qHTS assay (AID 1671201)
# Chain of Cytochrome P450 3A4 (Homo sapiens) (P08684 whole entry, looked up): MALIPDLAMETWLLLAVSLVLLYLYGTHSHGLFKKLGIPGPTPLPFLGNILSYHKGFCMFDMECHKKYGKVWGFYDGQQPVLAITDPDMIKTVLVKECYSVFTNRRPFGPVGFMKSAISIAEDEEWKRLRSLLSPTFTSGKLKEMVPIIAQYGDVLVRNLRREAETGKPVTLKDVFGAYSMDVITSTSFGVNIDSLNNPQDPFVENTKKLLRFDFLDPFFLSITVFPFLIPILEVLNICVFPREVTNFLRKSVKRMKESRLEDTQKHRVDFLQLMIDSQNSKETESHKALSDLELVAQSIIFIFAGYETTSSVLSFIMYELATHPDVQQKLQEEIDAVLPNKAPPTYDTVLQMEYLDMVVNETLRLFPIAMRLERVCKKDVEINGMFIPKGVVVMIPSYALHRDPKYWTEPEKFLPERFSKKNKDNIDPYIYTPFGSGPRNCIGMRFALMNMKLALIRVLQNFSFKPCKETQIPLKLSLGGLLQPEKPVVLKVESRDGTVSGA
# Summary of the method: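 Inhibition of CYP3A4 is measured as loss of light: the enzyme converts a proluciferin substrate to luciferin, detected luminescently. Reaction ran 1 h at room temperature with NADPH regeneration after a 10 min compound preincubation.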
Compound,Potency [1],Potency [2],Potency [3],outcome [4],Potency [5],Potency [6],Potency [7],Potency [8],Potency [9],Potency [10],Potency [11],Potency [12]
CCO[Si](CCCN)(OCC)OCC,inactive,inactive,inactive,inactive,inactive,inactive,inactive,inactive,inactive,inactive,inactive,inactive
CC(C)CC(=O)CC(C)CC(C)C (stereo unspecified),inactive,inactive,inactive,inactive,inactive,inactive,inactive,79.2 µM (active) and inactive,inactive,inactive,inactive,inactive
CC(=O)CC(C)(C)O,inactive,inactive,inactive,inactive,inactive,inactive,inactive,40.6 µM (active) and inactive,inactive,inactive,,inactive
CCCCCCCCCCO,inactive,inactive,inactive,inactive,inactive,inactive,inactive,inactive,,inactive and 31.7 µM (active),inactive,inactive
